Experimental findings from PubChem BioAssay (NCATS) are described below.

Records with an inconclusive call do not appear. Activity calls are given as the source filed them. Calls come from the whole dose curve.

The target of this assay is Vitamin D3 receptor (Homo sapiens) (UniProt P11473). Briefly: qHTS assay for small molecule agonists of vitamin D receptor signaling (AID 588543). Conditions: HEK293T VDR-UAS-bla, beta-lactamase ratio, 16 h; series mostly up to 76.8 µM. The text has this: NIH Chemical Genomics Center [NCGC]
Sequence of Vitamin D3 receptor (Homo sapiens) (P11473 whole entry, looked up): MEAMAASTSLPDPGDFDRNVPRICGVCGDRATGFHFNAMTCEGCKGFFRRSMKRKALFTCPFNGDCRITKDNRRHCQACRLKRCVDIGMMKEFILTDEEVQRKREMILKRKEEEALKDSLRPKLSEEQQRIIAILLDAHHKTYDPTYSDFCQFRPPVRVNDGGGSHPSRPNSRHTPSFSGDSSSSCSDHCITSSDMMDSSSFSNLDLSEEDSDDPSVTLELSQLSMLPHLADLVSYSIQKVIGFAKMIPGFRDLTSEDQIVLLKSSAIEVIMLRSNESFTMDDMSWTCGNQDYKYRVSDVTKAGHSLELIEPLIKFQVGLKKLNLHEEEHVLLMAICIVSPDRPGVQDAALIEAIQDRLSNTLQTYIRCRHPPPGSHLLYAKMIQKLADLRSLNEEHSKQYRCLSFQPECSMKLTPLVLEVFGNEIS
U.S. Environmental Protection Agency [EPA]
National Institutes of Environmental Health Sciences [NIEHS]
National Toxicology Program [NTP]
The Vitamin D receptor (VDR) is a member of nuclear hormone receptor superfamily and it plays a critical role in calcium homeostasis and bone metabolism. It plays a role in inducing cell differentiation, inhibiting cell growth and in thrombogenicity. So, VDR that mediates these effects represents a pharmacological target in prevention and treatment of hyperproliferative malignancies, such as cancer and psoriasis, cardiovascular, immunological, inflammatory and renal diseases etc.
NCGC Assay Protocol Summary
Using a beta-lactamase reporter-gene under control of Vitamin D receptor (VDR) response element, a cell-based assay [GeneBLAzer (VDR -UAS-bla assay developed by Invitrogen] was used to measure VDR ligands signaling. GeneBLAzer VDR -UAS-bla HEK293T cells were used with assay medium containing 2% charcoal-stripped FBS. The assay was performed in clear bottom black Greiner 1536-well plates. 1-alpha,25-Dihydroxy vitaminD3 was used as a positive control in the screen. Library compounds were measured for their ability to stimulate the reporter gene activity. Compounds were screened in a titration series in 1536-well format. The fluorescence intensity (405 nm excitation, 460/530 nm emission) was measured using an EnVision plate reader. Data was normalized relative to 1-alpha,25-Dihydroxy vitaminD3 control (50 nM, 100%) and DMSO only wells (basal, 0%). Concentration-response titration points for each compound were fitted to the Hill equation yielding concentrations of half-maximal stimulation (EC50) and maximal response (efficacy) values.
qHTS protocol for VDR beta-lactamase assay in agonist mode
[Step] [Parameter] [Value] [Description]
1. Reagent; 6 uL; 2000 cells/well
2. Incubation; 37 C for 5 hrs
4. Controls (1-alpha,25-Dihydroxy vitaminD3); 23 nL,
- Final concentrations of 50 nM and 15 nM in two columns
5. Incubation; 37 C for 16 hrs
6. Detection reagent; 1 uL of CCF4-dye
7. Incubation; RT for 2 hrs
8. Detection; Fluorescence; Envision plate reader
In general terms: qHTS replaces the single test concentration by a dilution series.
In the case of `Cc1nnc(NS(=O)(=O)c2ccc(N)cc2)s1`, the result was inactive.

With `CN(C)c1ccc(C(=C2C=CC(=[N+](C)C)C=C2)c2ccc(N(C)C)cc2)cc1`, the outcome was inactive. In the case of `CC(=O)[C@H]1CC[C@H]2[C@@H]3CCC4=CC(=O)CC[C@]4(C)[C@H]3CC[C@]12C` it was “inactive”. With `CC[C@H](C)C(=O)O[C@H]1C[C@@H](C)C=C2C=C[C@H](C)[C@H](CC[C@@H]3C[C@@H](O)CC(=O)O3)[C@H]21`, the result was inactive. In the case of `C[C@]12C=CC(=O)C=C1CC[C@@H]1[C@@H]2C(=O)C[C@@]2(C)[C@H]1CC[C@]2(O)C(=O)CO` it was “inactive”. In the case of `Cc1cc(NS(=O)(=O)c2ccc(N)cc2)no1` it was “inactive”; in that of `CC(=O)CC(c1ccccc1)c1c(O)c2ccccc2oc1=O` (centres undefined), “inactive”. As to `OC(Cn1cncn1)(Cn1cncn1)c1ccc(F)cc1F`, the result was inactive. Take `Cc1ccnc2c1NC(=O)c1cccnc1N2C1CC1`: the outcome was inactive. In the case of `NNC(=O)c1ccncc1` it was “inactive”. In the case of `S=P(N1CC1)(N1CC1)N1CC1` it was “inactive”; in that of `CCc1cc(C(N)=S)ccn1`, “inactive”. The result for `N=C(N)c1ccc(OCCCCCOc2ccc(C(=N)N)cc2)cc1` reads “inactive”; that for `COc1ccc2cc3[n+](cc2c1OC)CCc1cc2c(cc1-3)OCO2`, “inactive”.
